Measured values published in the supplement of paper PMC11732987, “Enantioselective OTUD7B fragment discovery through chemoproteomics screening and high-throughput optimisation” (Communications Chemistry, 2025).

Assays:
Assay in all cases: log2 ratio of Biotin-Ahx-Ub-VS probe labelling (fragment/DMSO); higher = less target engagement (more negative = stronger competition), active = hit call of the paper (q ≤ 0.05, log2 ratio ≤ -1)
Details in all cases: compound concentration: 200 uM; treatment time: 3 h
ALG13 = biological target: T1, ALG13 (UniProt Q9NP73)
T1 sequence (whole entry): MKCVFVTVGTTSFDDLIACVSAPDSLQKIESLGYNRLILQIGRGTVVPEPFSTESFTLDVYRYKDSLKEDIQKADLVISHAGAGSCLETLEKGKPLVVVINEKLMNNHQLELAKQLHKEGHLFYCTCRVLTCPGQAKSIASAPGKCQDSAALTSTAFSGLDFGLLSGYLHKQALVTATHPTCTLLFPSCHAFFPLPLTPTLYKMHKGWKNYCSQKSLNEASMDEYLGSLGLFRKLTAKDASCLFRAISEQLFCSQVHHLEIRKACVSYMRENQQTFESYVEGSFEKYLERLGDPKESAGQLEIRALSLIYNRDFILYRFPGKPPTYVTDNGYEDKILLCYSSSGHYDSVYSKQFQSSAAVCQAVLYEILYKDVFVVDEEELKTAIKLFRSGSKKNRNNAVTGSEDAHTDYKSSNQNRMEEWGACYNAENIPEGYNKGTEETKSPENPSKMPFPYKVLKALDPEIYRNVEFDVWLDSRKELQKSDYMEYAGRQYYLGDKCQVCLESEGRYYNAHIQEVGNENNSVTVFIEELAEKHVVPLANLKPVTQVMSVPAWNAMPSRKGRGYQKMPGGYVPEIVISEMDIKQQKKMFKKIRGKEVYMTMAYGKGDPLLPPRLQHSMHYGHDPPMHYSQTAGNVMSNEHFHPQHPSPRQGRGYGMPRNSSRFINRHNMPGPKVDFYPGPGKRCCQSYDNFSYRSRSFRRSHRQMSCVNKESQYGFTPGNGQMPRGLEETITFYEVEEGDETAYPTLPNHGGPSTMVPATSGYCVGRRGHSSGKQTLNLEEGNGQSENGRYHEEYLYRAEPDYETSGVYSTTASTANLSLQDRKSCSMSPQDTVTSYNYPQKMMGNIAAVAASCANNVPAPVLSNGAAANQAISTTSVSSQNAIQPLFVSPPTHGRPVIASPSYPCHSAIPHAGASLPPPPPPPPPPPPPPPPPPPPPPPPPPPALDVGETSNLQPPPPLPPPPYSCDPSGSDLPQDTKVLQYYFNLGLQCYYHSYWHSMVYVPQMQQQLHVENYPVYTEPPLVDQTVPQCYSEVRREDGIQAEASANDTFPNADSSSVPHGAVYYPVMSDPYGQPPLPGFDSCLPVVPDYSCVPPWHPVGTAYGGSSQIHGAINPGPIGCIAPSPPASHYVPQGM
In short: (§1)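 Lysate from HEK293T cells, 495 µg per sample in Tris/CHAPS/IGEPAL buffer with protease inhibitors, was treated for 3 h in triplicate with fragment at 200 µM or vehicle. Biotin-Ahx-Ub-VS was next added at 0.5 µM final for 1 h. The labelled DUBs were enriched with NeutrAvidin, digested with LysC and trypsin, and run by diaPASEF LC-MS/MS, with values given as average log2 fragment/vehicle ratios by unpaired t-test on global-median-normalised Spectronaut quantities of proteins with ≥2 unique peptides.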

ATXN3 = ATXN3 (UniProt P54252)
Chain of ATXN3 (P54252 whole entry): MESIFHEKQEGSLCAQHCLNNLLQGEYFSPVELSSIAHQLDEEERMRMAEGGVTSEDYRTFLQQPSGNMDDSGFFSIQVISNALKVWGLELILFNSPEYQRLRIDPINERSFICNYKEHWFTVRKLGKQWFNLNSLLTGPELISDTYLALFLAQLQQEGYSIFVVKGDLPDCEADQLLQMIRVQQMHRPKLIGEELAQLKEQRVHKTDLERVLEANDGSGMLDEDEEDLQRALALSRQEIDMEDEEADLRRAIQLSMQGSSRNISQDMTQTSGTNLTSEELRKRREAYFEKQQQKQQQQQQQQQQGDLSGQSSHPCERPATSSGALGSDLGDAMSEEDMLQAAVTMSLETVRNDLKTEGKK
In short: as §1

BAP1 = biological target: T2, BAP1 (UniProt Q92560)
T2 sequence (whole entry): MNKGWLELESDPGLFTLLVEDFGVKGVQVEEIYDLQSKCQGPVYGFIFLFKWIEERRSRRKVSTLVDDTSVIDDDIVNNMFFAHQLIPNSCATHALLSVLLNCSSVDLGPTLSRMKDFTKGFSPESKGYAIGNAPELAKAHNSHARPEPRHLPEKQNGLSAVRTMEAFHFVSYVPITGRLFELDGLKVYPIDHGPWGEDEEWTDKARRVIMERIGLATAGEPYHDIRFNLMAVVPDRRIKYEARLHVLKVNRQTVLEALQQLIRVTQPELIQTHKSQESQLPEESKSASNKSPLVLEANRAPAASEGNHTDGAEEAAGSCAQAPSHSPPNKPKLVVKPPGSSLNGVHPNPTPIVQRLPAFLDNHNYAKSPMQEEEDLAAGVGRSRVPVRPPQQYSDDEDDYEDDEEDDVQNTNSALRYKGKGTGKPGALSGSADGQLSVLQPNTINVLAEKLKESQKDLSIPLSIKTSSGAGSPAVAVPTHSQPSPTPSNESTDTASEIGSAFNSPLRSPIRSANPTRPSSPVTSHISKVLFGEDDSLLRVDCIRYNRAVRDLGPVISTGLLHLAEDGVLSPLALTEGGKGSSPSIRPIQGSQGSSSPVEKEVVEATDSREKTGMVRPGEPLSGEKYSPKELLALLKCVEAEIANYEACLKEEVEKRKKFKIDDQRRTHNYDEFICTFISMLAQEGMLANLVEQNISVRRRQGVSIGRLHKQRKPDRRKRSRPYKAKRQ
In short: as §1

EIF3F = EIF3F (UniProt O00303)
Chain of EIF3F (O00303 whole entry): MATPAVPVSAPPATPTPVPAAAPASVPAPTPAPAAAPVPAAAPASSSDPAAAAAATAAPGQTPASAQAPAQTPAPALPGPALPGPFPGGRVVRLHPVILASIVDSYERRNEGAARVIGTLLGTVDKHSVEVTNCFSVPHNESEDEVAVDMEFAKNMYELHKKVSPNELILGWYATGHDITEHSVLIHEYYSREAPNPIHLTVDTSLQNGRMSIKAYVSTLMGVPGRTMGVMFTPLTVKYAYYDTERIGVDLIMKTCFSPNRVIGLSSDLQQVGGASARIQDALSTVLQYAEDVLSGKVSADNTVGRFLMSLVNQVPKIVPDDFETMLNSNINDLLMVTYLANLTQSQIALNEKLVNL
In short: as §1

EIF3H = EIF3H (UniProt O15372)
Chain of EIF3H (O15372 whole entry): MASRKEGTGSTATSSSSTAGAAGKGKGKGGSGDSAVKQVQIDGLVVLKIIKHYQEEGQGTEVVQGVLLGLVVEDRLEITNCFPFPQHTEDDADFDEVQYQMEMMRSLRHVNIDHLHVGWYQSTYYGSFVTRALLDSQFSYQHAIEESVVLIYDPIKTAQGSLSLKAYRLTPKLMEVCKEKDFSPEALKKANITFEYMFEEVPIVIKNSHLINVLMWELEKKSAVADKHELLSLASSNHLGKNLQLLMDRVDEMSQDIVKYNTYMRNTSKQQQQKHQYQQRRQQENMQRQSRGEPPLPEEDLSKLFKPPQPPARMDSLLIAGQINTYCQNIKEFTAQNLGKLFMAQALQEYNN
In short: as §1

FAM105A = biological target: T3, FAM105A (UniProt Q9NUU6)
T3 sequence (whole entry): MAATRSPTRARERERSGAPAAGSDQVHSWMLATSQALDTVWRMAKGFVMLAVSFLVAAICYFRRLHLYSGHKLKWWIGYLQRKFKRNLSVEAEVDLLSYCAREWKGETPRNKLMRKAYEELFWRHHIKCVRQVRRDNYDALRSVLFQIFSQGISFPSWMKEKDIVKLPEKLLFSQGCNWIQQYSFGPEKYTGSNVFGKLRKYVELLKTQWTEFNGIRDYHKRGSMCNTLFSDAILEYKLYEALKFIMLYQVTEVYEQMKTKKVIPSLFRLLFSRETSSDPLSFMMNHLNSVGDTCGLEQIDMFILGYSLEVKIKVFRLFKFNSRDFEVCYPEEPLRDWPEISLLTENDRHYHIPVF
In short: as §1

OTUB1 = OTUB1 (UniProt Q96FW1)
Chain of OTUB1 (Q96FW1 whole entry): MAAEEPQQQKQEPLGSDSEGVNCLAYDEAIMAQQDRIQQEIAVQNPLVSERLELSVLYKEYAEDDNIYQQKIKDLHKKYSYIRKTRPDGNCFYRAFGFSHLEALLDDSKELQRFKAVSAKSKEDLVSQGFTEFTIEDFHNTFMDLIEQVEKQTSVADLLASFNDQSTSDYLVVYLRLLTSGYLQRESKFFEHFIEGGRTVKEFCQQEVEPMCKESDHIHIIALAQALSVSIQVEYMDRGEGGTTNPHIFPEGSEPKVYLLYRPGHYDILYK
In short: as §1

OTUD4 = biological target: T4, OTUD4 (UniProt Q01804)
T4 sequence (whole entry): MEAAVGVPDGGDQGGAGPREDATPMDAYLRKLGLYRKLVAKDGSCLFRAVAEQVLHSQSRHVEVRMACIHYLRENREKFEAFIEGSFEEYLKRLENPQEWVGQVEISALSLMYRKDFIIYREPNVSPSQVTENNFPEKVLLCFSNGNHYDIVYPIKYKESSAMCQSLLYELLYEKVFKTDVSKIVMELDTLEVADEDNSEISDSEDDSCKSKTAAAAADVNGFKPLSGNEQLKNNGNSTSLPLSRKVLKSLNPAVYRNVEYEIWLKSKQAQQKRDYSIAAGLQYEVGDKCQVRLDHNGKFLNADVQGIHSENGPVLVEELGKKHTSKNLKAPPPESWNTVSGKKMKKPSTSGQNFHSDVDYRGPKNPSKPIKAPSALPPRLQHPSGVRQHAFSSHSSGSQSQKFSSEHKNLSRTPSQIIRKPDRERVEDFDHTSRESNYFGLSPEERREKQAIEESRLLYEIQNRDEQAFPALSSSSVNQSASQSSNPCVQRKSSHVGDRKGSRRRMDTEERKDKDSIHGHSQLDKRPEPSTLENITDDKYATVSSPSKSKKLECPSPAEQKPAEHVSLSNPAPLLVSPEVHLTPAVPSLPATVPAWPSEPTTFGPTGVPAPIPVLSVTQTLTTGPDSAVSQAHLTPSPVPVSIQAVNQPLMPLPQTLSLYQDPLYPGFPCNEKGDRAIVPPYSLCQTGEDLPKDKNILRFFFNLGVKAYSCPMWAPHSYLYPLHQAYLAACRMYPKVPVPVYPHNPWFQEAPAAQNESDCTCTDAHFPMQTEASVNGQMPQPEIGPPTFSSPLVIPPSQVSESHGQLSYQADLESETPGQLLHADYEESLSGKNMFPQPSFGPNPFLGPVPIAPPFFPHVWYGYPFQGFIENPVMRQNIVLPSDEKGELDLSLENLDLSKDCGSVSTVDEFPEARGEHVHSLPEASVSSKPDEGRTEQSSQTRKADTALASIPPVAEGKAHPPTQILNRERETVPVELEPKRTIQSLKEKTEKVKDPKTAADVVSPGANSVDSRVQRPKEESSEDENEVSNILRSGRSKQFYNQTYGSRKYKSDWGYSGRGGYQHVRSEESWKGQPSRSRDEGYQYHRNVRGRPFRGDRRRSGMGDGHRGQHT
In short: as §1

OTUD5 = biological target: T5, OTUD5 (UniProt Q96G74)
T5 sequence (whole entry): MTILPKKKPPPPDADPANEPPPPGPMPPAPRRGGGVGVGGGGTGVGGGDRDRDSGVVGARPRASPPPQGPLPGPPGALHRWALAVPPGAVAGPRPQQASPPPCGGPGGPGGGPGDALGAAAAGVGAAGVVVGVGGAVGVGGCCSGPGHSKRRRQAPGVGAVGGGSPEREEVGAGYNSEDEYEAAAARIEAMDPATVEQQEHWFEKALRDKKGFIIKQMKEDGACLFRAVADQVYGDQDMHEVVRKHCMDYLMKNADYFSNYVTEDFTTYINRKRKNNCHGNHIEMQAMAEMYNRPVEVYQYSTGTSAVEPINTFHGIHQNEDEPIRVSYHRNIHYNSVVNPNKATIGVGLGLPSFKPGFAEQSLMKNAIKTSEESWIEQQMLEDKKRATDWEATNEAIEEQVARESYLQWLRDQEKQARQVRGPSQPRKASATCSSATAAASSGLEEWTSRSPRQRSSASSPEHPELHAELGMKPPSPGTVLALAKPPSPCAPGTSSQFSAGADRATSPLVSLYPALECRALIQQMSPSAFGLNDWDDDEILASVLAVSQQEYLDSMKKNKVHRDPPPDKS
In short: as §1

Measured: log2 ratio of Biotin-Ahx-Ub-VS probe labelling

CC1Cc2ccccc2N1C(=O)CCl (centres undefined)
inactive: ALG13 -0.0487 | ATXN3 -0.989 | BAP1 -0.55 | EIF3F -0.355 | EIF3H 0.0594 | FAM105A -0.0636 | OTUB1 -0.626 | OTUD4 -0.544 | OTUD5 -0.957
